Assay outcomes (PubChem)
CRFR2-BP antag: antagonists of CRF-binding protein/CRF-R2 receptor complex | inhibition, % at 11.8 µM | 350,000 tested, 0.59% active | HEK293 CRF-R2/CRF-BP, CRF-induced calcium fluorescence;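 active = inhibition of the ligand-induced calcium signal above about 50% at the single tested concentration, limit read from the data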
NadD block: NadD (S. aureus) enzyme inhibition | purified NadD enzyme, colorimetric absorbance read-out | inhibition, % at 20 µM | 360,000 tested, 0.78% active; in the data active = inhibition above about 26%
Myeloid diff 2: promotes myeloid progenitor differentiation; ER-HoxA9 myeloid progenitors, lysozyme-GFP differentiation, flow cytometry; calls only at 10 µM; 360,000 tested, 1% active;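 active = normalized GFP-positive differentiation at or above the plate's own cutoff, the solvent-only control mean plus 3 SD; inconclusive = no clear call, values can overlap the other calls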;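 note: cells exposed to compound for four days before flow analysis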
NRP1-CendR mod: modulators of CendR peptide binding to human neuropilin-1. 360,000 tested, 0.85% active. AID 602438. FAM-RPARPAR peptide binding to NRP-1, fluorescence polarization. inhibition, % at 25 µM. O14786;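 active = inhibition or corrected inhibition above about 18%, plus a signal ratio from 0.5 to 1.5, limit read from the data, passing the limit was not always enough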
FAS-TE inh: inhibitors of human fatty acid synthase thioesterase domain | P49327 | recombinant FAS-TE, OMFH fluorogenic substrate, fluorescence endpoint | inhibition, % at 15 µM | 360,000 tested, 0.67% active | AID 602261;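 active = compounds whose normalised, plate-corrected inhibition of enzyme fluorescence in the single-dose primary screen is 50% or more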;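 note: 0% = DMSO with enzyme and 100% = substrate without enzyme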
Target sequence (P49327 whole entry, looked up, the tested form may be a part): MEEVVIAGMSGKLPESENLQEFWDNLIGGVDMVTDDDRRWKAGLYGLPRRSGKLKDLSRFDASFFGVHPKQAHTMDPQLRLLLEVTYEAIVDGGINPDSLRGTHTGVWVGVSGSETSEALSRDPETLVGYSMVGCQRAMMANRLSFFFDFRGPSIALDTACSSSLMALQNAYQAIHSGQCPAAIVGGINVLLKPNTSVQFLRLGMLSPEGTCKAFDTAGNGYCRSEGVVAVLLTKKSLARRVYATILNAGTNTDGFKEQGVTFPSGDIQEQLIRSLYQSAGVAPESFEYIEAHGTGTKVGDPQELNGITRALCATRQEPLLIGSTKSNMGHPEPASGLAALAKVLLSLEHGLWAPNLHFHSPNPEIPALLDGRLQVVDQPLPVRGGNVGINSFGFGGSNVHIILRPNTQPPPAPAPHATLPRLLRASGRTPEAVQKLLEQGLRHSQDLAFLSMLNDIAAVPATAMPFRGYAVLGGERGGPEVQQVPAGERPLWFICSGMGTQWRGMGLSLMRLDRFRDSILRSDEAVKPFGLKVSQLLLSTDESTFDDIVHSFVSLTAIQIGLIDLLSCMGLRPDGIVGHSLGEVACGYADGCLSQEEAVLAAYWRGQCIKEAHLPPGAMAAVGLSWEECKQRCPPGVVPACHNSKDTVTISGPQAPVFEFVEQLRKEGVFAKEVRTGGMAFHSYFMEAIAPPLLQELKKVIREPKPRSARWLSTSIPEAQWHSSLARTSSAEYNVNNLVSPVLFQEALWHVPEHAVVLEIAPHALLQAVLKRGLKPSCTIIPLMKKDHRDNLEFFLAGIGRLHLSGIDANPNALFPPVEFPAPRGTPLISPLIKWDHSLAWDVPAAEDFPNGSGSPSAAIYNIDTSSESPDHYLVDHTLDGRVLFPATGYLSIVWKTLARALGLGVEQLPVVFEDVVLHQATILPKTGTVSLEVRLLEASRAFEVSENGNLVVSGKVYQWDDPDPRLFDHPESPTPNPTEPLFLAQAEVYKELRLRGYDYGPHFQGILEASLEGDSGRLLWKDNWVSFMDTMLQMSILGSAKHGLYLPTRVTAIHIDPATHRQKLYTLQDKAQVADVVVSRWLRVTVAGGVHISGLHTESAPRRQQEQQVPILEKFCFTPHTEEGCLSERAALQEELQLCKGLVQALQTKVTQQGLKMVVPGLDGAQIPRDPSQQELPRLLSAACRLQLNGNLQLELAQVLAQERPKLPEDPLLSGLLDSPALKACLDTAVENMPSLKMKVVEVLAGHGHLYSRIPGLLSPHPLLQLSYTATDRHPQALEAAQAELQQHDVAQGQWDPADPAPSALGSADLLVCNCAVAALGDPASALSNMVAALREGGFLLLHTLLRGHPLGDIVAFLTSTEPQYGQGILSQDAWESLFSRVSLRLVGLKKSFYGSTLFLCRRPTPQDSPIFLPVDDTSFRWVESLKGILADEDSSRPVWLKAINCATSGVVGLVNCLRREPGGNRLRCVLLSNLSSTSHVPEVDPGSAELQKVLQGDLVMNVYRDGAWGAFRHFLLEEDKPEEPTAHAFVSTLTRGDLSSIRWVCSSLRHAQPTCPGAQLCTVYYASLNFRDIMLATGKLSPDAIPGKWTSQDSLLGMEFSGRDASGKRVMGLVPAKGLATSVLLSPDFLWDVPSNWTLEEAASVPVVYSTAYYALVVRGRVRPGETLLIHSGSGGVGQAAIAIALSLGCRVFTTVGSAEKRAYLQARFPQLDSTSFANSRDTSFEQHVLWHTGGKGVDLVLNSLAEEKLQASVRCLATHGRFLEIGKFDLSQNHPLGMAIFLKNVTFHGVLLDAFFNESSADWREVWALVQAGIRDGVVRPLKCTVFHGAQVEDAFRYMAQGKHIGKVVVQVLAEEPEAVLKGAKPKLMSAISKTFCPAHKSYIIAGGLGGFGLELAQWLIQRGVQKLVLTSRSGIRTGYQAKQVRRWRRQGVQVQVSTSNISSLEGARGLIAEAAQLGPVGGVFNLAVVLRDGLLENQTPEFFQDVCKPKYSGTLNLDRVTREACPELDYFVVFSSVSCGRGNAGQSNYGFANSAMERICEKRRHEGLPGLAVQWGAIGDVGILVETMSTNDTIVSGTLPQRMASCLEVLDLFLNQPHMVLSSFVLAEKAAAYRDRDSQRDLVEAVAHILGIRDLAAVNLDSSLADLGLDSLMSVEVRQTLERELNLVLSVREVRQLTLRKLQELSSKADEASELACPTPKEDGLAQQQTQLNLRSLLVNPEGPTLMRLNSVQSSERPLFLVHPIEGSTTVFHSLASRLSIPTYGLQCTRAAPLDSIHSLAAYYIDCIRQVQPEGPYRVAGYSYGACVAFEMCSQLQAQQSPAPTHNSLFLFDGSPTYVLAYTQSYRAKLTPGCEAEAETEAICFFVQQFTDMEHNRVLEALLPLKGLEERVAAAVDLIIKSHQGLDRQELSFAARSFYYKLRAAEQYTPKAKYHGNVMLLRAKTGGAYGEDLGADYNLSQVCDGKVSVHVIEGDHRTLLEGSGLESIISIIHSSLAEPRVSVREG
* marks the source's active call; other numbers are inactive results; i = inactive; ? = inconclusive; . = no result shown; + = active, no number. This is a sample that favours compounds with a hit; in the whole collection about 3.6% have one here.

SMILES | CRFR2-BP antag | NadD block | Myeloid diff 2 | NRP1-CendR mod | FAS-TE inh
Cc1cccc(C(=O)N2CCC(=O)N(C(COCc3cccc(C(F)(F)F)c3)Cc3ccccc3)CC2)c1 (stereo not drawn) | 16.4 | 4.4 | + | 9.2 | 30.8
Cc1nn(C)c(C)c1N1C(=O)c2cccc3c(N)ccc(c23)C1=O | -397.9 | -2.0 | + | 121.4 | -176.3
CC1Cc2nc(SCC(=O)Nc3ccc4c(c3)OCO4)n(CCc3ccccc3)c(=O)c2S1 (stereo not drawn) | 41.6 | 1.9 | i | -15.3 | 15.4
COc1cccc(NC(=O)CN(C)C(=O)C23CC4CC(CC(Cl)(C4)C2)C3)c1 | -5.2 | -2.4 | i | 32.8* | 17.5
CCCCOc1ccc(C(=O)Nn2cnnc2)cc1 | 8.8 | -7.3 | i | 24.9* | -5.3
Cc1cc(-c2n[nH]c(=S)n2/N=C/c2ccc(Br)s2)n[nH]1 | -2.1 | 9.5 | i | -2.2 | -7.9
CCn1c2ccccc2c2cc(NC(=O)COc3ccc(OC)cc3)ccc21 | -15.6 | -2.4 | i | 5.3 | 24.5
CCc1onc(C)c1C(=O)Nc1cc(C)ccc1OC | 20.3 | -1.1 | i | 33.9* | 2.2
CN(C(=O)COC(=O)CCc1nc2ccccc2c(=O)[nH]1)C1CCS(=O)(=O)C1 (stereo not drawn) | 52.9* | -0.5 | i | 0.1 | -3.7
COC(=O)c1ccc2nc(-c3ccc(F)cc3)c(Cc3ccsc3)n2c1 | . | -1.5 | i | -9.1 | 8.0
COc1cccc(-n2c(=O)n(Cc3ccccc3)c(=O)c3[nH]cnc32)c1 | -13.8 | -1.7 | i | 22.1* | -7.7
O=C1S/C(=C/c2ccc(N3CCOCC3)o2)C(=O)N1Cc1c(F)cccc1Cl | -42.9 | 9.0 | + | 136.8 | -43.2
Cc1cccc(NS(=O)(=O)c2cccc(C(=O)NCC(C)(C)N3CCOCC3)c2)c1 | -4.5 | -2.9 | + | 6.6 | -5.6
Cc1ccc(-c2nnc(SCC(=O)N/N=C/c3ccc(C)s3)n2-c2ccccc2)cc1 | -9.6 | 7.0 | i | -21.8 | 5.1
COc1ccc(-c2nc(CS(=O)(=O)CC(=O)NCCCN3CCOCC3)c(C)o2)cc1 | 13.1 | 1.0 | i | 5.9 | -8.6
N#CCc1nc2ccc(S(=O)(=O)N3CCOCC3)cc2s1 | -16.6 | 10.1 | + | -158.8 | -9.7
O=C(O)c1ccccc1-c1ccccc1C(=O)Nc1ccc2c(c1)oc(=O)c1ccccc12 | 16.3 | 4.2 | i | -64.9 | -4.7
COc1ccccc1OCC(=O)Nc1sc2c(c1C(N)=O)CCC2 | 0.6 | -4.3 | i | -25.5 | 2.0
Cc1cc(O)ccc1Nc1nc(-c2cccs2)cs1 | 22.4 | -0.8 | + | -11.5 | 0.9
COC(=O)[C@@]1(Cc2ccc(F)cc2)[C@H]2C(CC(=O)C(=O)N3CCCC3)C(=O)C[C@H]2CN1C(=O)c1ccccc1 (stereo partly drawn) | . | -1.4 | i | 8.2 | -1.4
O=C(N/N=C/c1ccc(Br)s1)c1c[nH]c2ccccc12 | -12.5 | 2.3 | i | -7.9 | 11.1
C=CCn1c(=NC(=O)c2ccc(S(=O)(=O)N3CCCc4ccccc43)cc2)sc2cc(S(N)(=O)=O)ccc21 | -8.0 | 24.6 | i | -4.7 | 13.2
CC1(C(=O)N2CCN(C(=O)c3ccco3)CC2)CC1(Br)Br (stereo not drawn) | 7.7 | 3.7 | i | -2.6 | -2.1
C#CCOCCOCCOCCNc1nc(N2CCN(C(=O)CCCCCCCCCCNC(=O)[C@H]([C@@H](C)CC)n3cc(CCCCN=C(N)N)nn3)CC2)nc(N2CCN(C(=O)CCCCCCCCCCNC(=O)[C@H](CO)n3cc(CCCCCN)nn3)CC2)n1 | -188.7 | 35.7* | i | 28.1* | -47.0
COc1ccccc1C(=O)C1CCCN(C(=O)c2cccnc2SC)C1 (stereo not drawn) | -5.0 | -0.2 | i | 4.2 | -3.2
SMILES | CRFR2-BP antag | NadD block | Myeloid diff 2 | NRP1-CendR mod | FAS-TE inh
OC(CN1C2=NCCN2c2ccccc21)c1ccccc1 (stereo not drawn) | -16.3 | -5.0 | i | -15.7 | -7.6
COc1cc(/C=C(\C#N)C(=O)Nc2ccccc2F)ccc1OCCN1CCOCC1 | -6.1 | -3.8 | i | 2.8 | -1.5
CC(C)C(NS(=O)(=O)c1ccc2c(c1)oc(=O)n2C)C(=O)N1CCN(C2CCCCC2)CC1 (stereo not drawn) | 57.7* | 3.4 | i | 10.5 | -0.7
COc1cc(-c2cnc3c(NC=O)cc(-c4cccc(C(=O)NCCN(C)C)c4)cn23)cc(OC)c1OC | . | -8.7 | i | -16.4 | -5.3
CC1(C)N=C(N)N=C(N)N1c1ccc(OCC(=O)N2CCOCC2)cc1 | 25.0 | -4.3 | i | 10.5 | -5.7
COc1cccc(C(C)(O)c2nc(-c3cccs3)cs2)c1 (stereo not drawn) | . | -4.9 | i | -5.3 | 4.9
CCCn1c(NC(=O)CCNC(=O)c2ccccc2Cl)nc2ccccc21 | -7.3 | 3.0 | i | 4.1 | -2.4
CCOC(=O)c1c(C)[nH]c(C)c1S(=O)(=O)NCCc1ccc(SC)cc1 | 9.4 | -5.2 | i | 12.6 | 2.7
Cc1ccc2nc(N3CCN(C)CC3)c(C=O)c(=O)n2c1 | -12.6 | -0.8 | i | 21.6* | -2.8
COC(=O)c1ccc(N2CCOCC2)c(NC(=O)c2cccnc2)c1 | 8.9 | 0.9 | i | 26.4* | -1.5
O=C(CCN1C(=O)/C(=C/c2ccccc2Cl)SC1=S)NC1C=CS(=O)(=O)C1 (stereo not drawn) | -1.6 | 37.0* | i | -6.7 | 5.2
COc1ccc(C(=O)NN=C2CCCC2)cc1 | 9.9 | 6.1 | + | 3.9 | -4.8
COC(=O)c1cc(OC)c(OC)cc1NC(=O)C1CCC(=O)N1S(=O)(=O)c1ccc(C)cc1 (stereo not drawn) | 7.7 | 9.8 | i | 2.5 | 3.9
CCOc1ccc(C(=O)N2CCCC2C(=O)O)cc1 (stereo not drawn) | 10.3 | 1.5 | + | 3.0 | -2.1
COc1ccccc1NC(=O)Nc1nc(C(N)Cc2ccc(C(F)(F)F)cc2)cs1 (stereo not drawn) | . | 19.0 | i | 0.1 | -3.5
CCOC(=O)CC(=O)CSc1ccc2nnc(-c3ccc(C)cc3)n2n1 | 13.2 | 12.2 | + | -4.2 | 3.1
O=c1c2cn[nH]c2nc(SCc2cc(=O)n3cc(Br)ccc3n2)n1-c1ccc(Br)cc1 | -3.5 | 22.4 | . | 32.3* | -11.1
O=C(NNC(=O)c1cc(S(=O)(=O)N2CCOCC2)c(Cl)cc1Cl)c1ccccc1F | -0.3 | -3.8 | i | 17.2* | -8.4
COc1cccc(CN2CCC(Oc3ccc(C(=O)NCc4ccccn4)cc3)CC2)c1O | 107.4* | -5.5 | i | 11.5 | -6.0
CC1CCc2cc(F)ccc2N1C(=O)CCC(=O)O (stereo not drawn) | 6.5 | -5.9 | i | 24.7* | -5.5
CCOC(=O)c1c(N2C(=O)Nc3ccccc3N2O)n[nH]c1-c1cccc(Cl)c1 | 67.9* | 9.4 | i | 12.9 | -11.9
COc1ccc(C(=O)Nc2cccc(/C(C)=N/NC(=O)c3ccc([N+](=O)[O-])cc3)c2)cc1OC | 3.3 | 9.5 | + | -13.1 | -12.8
CC(C)N(C(=O)COC(=O)[C@@H]1CC(O)CN1S(=O)(=O)c1ccc(C(C)(C)C)cc1)C(C)C (stereo partly drawn) | -2.5 | -2.4 | i | -10.6 | -2.2
C=CCCC(=O)N1CCC(n2nccc2NC(=O)c2ccc(OC)cc2)CC1 | 66.3* | 2.3 | i | 11.3 | -3.9
Cc1cccc(C)c1NC(=O)C1c2ccccc2OCC(=O)N1C1CC1 (stereo not drawn) | . | 0.7 | i | -0.5 | -11.4
CN(c1cccc(NC(=O)c2ccc(Cl)c(S(=O)(=O)N3CCOCC3)c2)c1)S(C)(=O)=O | -10.2 | -2.1 | + | 22.7 | 1.7
COc1ccc(OC)c(NC(=O)c2sc3nc(Cc4ccccc4)cc(C(F)(F)F)c3c2N)c1 | -51.1 | -1.7 | i | 23.9* | -84.6
CC1(C(=O)NS(=O)(=O)C2CC2)CCCN(C(=O)c2cccc(Cl)c2)C1 (stereo not drawn) | . | 1.0 | i | 8.7 | -6.8
